Only some compounds are listed: those with a hit (about 4.5% of all), similar ones and a draw of the others.
hcDAF-12 act = H. contortus DAF-12 activation, primary screen | activation, % at 6.8 µM | HEK293 hcDAF-12 lit1-tk-luc reporter, luminescence; 0% DMSO, 100% Δ7-dafachronic acid | AID 652067 | actives 1.4% (n = 370,000);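 active = activation above the mean of all tested compounds plus 3 SD, cut at about 5.5% in these data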
ssDAF-12 act = activates DAF-12 receptor from parasite S. stercoralis | HEK293 ssDAF-12/GRIP1 lit1-tk-luc reporter, luminescence; % of 3 µM dafachronic acid response | activation, % at 6.8 µM | actives 1% (n = 370,000) | AID 652126;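 active = activation above the mean over all tested compounds plus 3 SD, cut at about 0.9% in these data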
DAX1 inh-1 = blocks DAX1 repression of SF-1 activated StAR promoter; HEK293T StAR-luciferase reporter, SF-1/DAX-1 repression relief; inhibition, % at 6.8 µM; actives 1.1% (n = 370,000);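 active = inhibition above the mean over all tested compounds plus 3 SD, cut at about 3.6% in these data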;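 note: higher inhibition means more luminescence from relief of DAX-1 repression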
DAX1 inh-2 = NR0B1 (DAX1) inhibition. HEK293 Gal4-DAX1 luciferase reporter, luminescence. P51843. actives 0.99% (n = 340,000). inhibition, % at 6.75 µM. AID 504766;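 active = inhibition above the mean over all tested compounds plus 3 SD, cut at about 4.2% in these data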;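 note: inhibition shows as a rise in luminescence from relieved DAX1 repression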
Target sequence (P51843 207-470 limits assumed): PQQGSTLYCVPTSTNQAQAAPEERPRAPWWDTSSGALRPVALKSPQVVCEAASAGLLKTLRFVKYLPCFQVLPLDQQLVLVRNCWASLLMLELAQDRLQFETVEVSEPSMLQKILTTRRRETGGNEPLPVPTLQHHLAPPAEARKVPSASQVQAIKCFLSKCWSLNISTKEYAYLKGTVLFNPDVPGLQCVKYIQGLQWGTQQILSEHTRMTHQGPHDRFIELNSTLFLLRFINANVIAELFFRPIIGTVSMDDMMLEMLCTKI
hgDAF12 agonist = hgDAF-12 agonism, primary luciferase screen | HEK293 GAL4-hgDAF12 UAS-luciferase reporter, agonist luminescence; normalized to butyrate control | activation, % at 6.8 µM | actives 1.8% (n = 370,000) | AID 687014;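 active = activation above a cutoff set at the mean of all screened compounds plus 3 SD, cut at about 10% in these data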
FXN GAA850 act = frataxin GAA850 promoter activation. AID 540364. activation, % at 6 µM. actives 0.56% (n = 360,000). HEK293 lucGAA850 FXN promoter luciferase reporter, 24 h; percent of 10 µM SAHA response;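 active = activation above the average of all compounds screened plus 3 SD, cutoff fixed separately per campaign, cut at about 7.5% in these data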
GAA30 counter = GAA30 FXN promoter activation counter-screen | activation, % at 6 µM | actives 66% (n = 1,900) | HEK293 lucGAA30 FXN promoter luciferase, 24 h; DMSO = 0%, 5 µM ipriflavone = 100% | AID 588350 | shares compounds with FXN GAA850 act;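 active = mean activation above the mean of solvent-only control wells plus 3 SD, cut at about 22% in these data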;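 note: counterscreen of GAA850 promoter hits where activity marks nonselective or luminescence artifacts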
GAA850 confirm = GAA850 FXN promoter activation confirmation; actives 86% (n = 1,900); HEK293 lucGAA850 FXN promoter luciferase reporter, 24 h; 100% = activation by SAHA; AID 588351; shares compounds with FXN GAA850 act; activation, % at 6 µM;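 active = mean activation above a set limit taken from the primary screen, cut at about 8% in these data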
DAX1 conf = NR0B1 (human) inhibition, confirmation; actives 87% (n = 2,400); AID 652134; shares compounds with DAX1 inh-1; inhibition, % at 6.8 µM; HEK293T StAR-promoter luciferase reporter, SF-1/DAX-1 repression;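 active = inhibition above the average of every tested compound plus 3 SD, cut at about 3.8% in these data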;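 note: active compounds raise luminescence by relieving repression of the StAR reporter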
SF1 AF2mut Luc = nonselective inhibitor or artifact in SF-1 mutant DAX1 counter-screen; AID 652136; HEK293 StAR-luciferase, SF-1 AF2 mutant, luminescence; shares compounds with DAX1 inh-1; inhibition, % at 6.8 µM; actives 78% (n = 2,400);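 active = inhibition above the mean of all tested compounds plus 3 SD, cut at about 3% in these data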
LXR ag = counter-screen for hcDAF-12 agonists: agonists of human LXR-beta; shares compounds with hcDAF-12 act; activation, % at 6.8 µM; 3,400 tested, under 10 active; HEK293 Gal4-LXR tk-luc reporter, luminescence, 24 h; normalized: DMSO 0%, positive control 100%;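 active = mean percent activation of the reporter above a cutoff set as the average over tested compounds plus their standard deviation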
Target sequence (P55055 whole entry, looked up, the tested form may be a part): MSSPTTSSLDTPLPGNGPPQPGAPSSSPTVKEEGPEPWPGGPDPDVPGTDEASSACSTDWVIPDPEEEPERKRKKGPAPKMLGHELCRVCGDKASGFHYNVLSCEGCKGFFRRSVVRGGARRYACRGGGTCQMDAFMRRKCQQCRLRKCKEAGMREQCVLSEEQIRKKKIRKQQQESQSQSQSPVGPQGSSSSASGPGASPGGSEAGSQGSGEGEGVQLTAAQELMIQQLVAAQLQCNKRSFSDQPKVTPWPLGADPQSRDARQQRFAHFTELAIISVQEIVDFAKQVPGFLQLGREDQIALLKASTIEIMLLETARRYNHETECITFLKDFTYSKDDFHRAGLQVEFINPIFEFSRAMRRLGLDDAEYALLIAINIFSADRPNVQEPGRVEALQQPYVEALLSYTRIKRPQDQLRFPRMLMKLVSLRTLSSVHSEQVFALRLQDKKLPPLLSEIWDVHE
hcDAF12 conf = hcDAF-12 agonism, confirmation assay; shares compounds with hcDAF-12 act; HEK293 hcDAF-12 lit1-tk-luc reporter, luminescence; % of Δ7-dafachronic acid response; activation, % at 6.8 µM; actives 61% (n = 3,400);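 active = mean activation across triplicate tests above the threshold derived from the earlier primary screen, cut at about 5.5% in these data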
hgDAF12 ag = confirmation of H. glycines DAF-12 agonists; shares compounds with hgDAF12 agonist; HEK293 GAL4-hgDAF12 luciferase reporter, agonist mode; percent of butyrate response; activation, % at 6.8 µM; actives 80% (n = 3,300); AID 743050;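 active = mean activation over triplicate wells above the hit cutoff derived from the earlier primary screen, cut at about 11% in these data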
LXRb DAF12 ctr = activates human LXR-beta, counter-screen for DAF-12 agonists; HEK293 Gal4-LXR luciferase reporter, 24 h; shares compounds with hgDAF12 agonist; 3,300 tested, under 10 active; activation, % at 6.8 µM; AID 743051;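 active = mean activation of the triplicate above a set limit carried over from the primary screen, none filed active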
Numbers stand for hits; - = inactive; . = no result given.

SMILES	hcDAF-12 act	ssDAF-12 act	DAX1 inh-1	DAX1 inh-2	hgDAF12 agonist	FXN GAA850 act	GAA30 counter	GAA850 confirm	LXR ag	hcDAF12 conf	hgDAF12 ag	LXRb DAF12 ctr	others
Cc1ccc(CNc2ccc3c(c2)ncn3C)cc1	-	-	-	-	-	-	.	.	.	.	.	.
CCCn1c(NC(=O)c2ccccc2)nc(Cc2ccccc2)c1Cc1ccccc1	-	-	-	.	-	.	.	.	.	.	.	.
CC(C)c1cc(CNC(=O)CCc2nnc(CCCc3ccccc3)o2)on1	-	-	-	-	-	-	.	.	.	.	.	.
O=C(CCS(=O)(=O)c1ccccc1)Nc1ccc(F)cc1Cl	-	-	-	.	-	.	.	.	.	.	.	.
Cc1ccc2nc(/C=C/c3cccc(F)c3)ccc2c1	8.3	2.8	5.1	-	20.8	9.5	101.4	30.1	-	8.7	20.3	-	DAX1 conf=10.0;SF1 AF2mut Luc=5.1
Nc1nc(-c2cccnc2)nc2sc3c(c12)CCCC3	8.7	1.5	4.5	-	19.6	10.0	108.1	53.5	-	-	15.4	-
COC(=O)[C@]12C[C@H](CC(=O)N3CCCCC3)C(=O)N(CCc3ccc(OC)c(OC)c3)C1=C[C@H](COCc1ccccc1)O[C@@H]2C	-	-	-	.	-	.	.	.	.	.	.	.
CCCCCc1cccc2[nH]cc(-c3ccccc3)c12	-	-	-	.	-	.	.	.	.	.	.	.
COC(=O)c1cc2c(c3c4ccccc4n(S(=O)(=O)c4ccc(OC)cc4)c13)C(=O)N(Cc1ccc(N(C)C)cc1)C2	-	-	-	.	-	.	.	.	.	.	.	.
COC(=O)c1ccc(S(=O)(=O)N2CCC(NC(=O)Cc3ccccc3)CC2)cc1	-	-	-	.	-	.	.	.	.	.	.	.
O=C(Nc1ccc2oc(-c3ccncc3)nc2c1)c1ccco1	-	-	-	-	-	-	.	.	.	.	.	.
CN(Cc1ccco1)C(=O)c1cccc2c1C(=O)N(Cc1cccnc1)C2	-	-	-	.	-	.	.	.	.	.	.	.
CCC(=O)c1ccc(OCc2ccccc2)c(OC)c1	-	-	-	4.7	14	7.8	101	38	.	.	-	-
COc1ccc2c3c([nH]c2c1)[C@]1(NCC3)C(=O)N(C)c2ccc(Cl)cc21	-	-	-	.	-	.	.	.	.	.	.	.
CN(C(=O)c1cccc(COc2ccc(Cl)cc2Cl)c1)c1ccccc1	-	-	-	-	13.4	8.3	102.5	38.7	.	.	12.7	-
CCCNC(=O)c1cc(-c2ccco2)on1	-	-	-	-	47.4	22.0	127.5	57.4	.	.	36.9	-
COc1ccc2c(CC(=O)Nc3ncc(C)s3)coc2c1	-	-	-	-	18.4	8.7	91.0	54.7	.	.	18.0	-
OCCCNc1c2ccccc2nc2ccccc12	20	2.3	-	-	-	13	-	119	-	29	.	.
c1ccc(CSc2nc3ccccc3[nH]2)cc1	8.6	-	3.8	-	22.0	7.9	91.2	29.2	-	7.4	16.7	-
Clc1nc2ccccc2cc1/C=N/Nc1nc2ccccc2[nH]1	9.3	1.7	-	-	14	8.4	128	44	-	14	17	-
C=CCNCCCCOc1ccc(OCc2ccccc2)cc1	-	-	-	-	15	9.1	102	49	.	.	17	-
O=C(Cn1c(-c2cncs2)nc2ccccc21)NC1CCCCC1	-	-	-	.	-	.	.	.	.	.	.	.
S=C(Nc1cccc(Cl)c1)N(CCCN1CCCC1)Cc1cccn1Cc1ccc(Cl)cc1	-	-	-	-	-	-	.	.	.	.	.	.
Cc1cc2c([nH]c3ccccc32)c2c1OC(C)(C)C=C2	-	1.1	4.2	5.0	13.7	8.2	123.5	46.2	.	.	10.8	-
Cc1cccc(/C(N)=N/OC(=O)c2ccc3c(c2)OCO3)c1	8.6	-	5.4	-	14.8	7.9	105.0	38.9	-	6.7	13.7	-	DAX1 conf=10.8;SF1 AF2mut Luc=6.8
SMILES	hcDAF-12 act	ssDAF-12 act	DAX1 inh-1	DAX1 inh-2	hgDAF12 agonist	FXN GAA850 act	GAA30 counter	GAA850 confirm	LXR ag	hcDAF12 conf	hgDAF12 ag	LXRb DAF12 ctr	others
Cc1cccc(Nc2nc(-c3cccs3)cs2)n1	20	4.0	-	4.7	17	7.7	115	41	-	17	.	.
COc1cc2c(c(Br)c1N)-c1cc(Br)c(N)cc1C2=O	6.9	-	-	-	-	11	91	46	-	8.8	.	.
O=C(Nc1ccccc1O)c1csc2c1CCCC2	7.4	-	-	-	16.4	10.9	118.9	44.1	-	10.1	13.3	-
NC(=O)c1ncn([C@@H]2O[C@H](C(=O)N[C@H](Cc3c[nH]c4ccccc34)C(=O)N3CCN(CC(=O)N4CCCC4)CC3)[C@@H](O)[C@H]2O)n1	-	-	-	.	-	.	.	.	.	.	.	.
CC(CCN1CCC(C(O)(c2ccccc2)c2ccccc2)CC1)Oc1cccc(Br)c1 (stereo unspecified)	-	-	-	.	-	.	.	.	.	.	.	.
COc1ccc(NC(=S)Nc2cccc(C)n2)cc1	-	-	-	.	-	-	.	.	.	.	.	.
O=C(Nc1ncccc1O)c1ccc(S(=O)(=O)Nc2ccccc2)cc1	13.3	-	84.7	11.3	85.2	19.8	51.9	46.7	-	8.0	80.9	-	DAX1 conf=111.5;SF1 AF2mut Luc=57.7
CC(=O)Nc1ccc2c(c1)OCCOCCOc1cc(NC(C)=O)ccc1OCCOCCOCCO2	-	-	-	.	-	.	.	.	.	.	.	.
Cc1cccc2cc(/C=N/Nc3ccc(C(=O)O)cc3)c(Cl)nc12	6.0	-	8.9	-	19	12	128	49	.	.	25	-	DAX1 conf=37;SF1 AF2mut Luc=15
O=C(O)c1cccc(Cn2c(Cl)c(/C=N/Nc3ccccc3)sc2=O)c1	.	.	.	-	.	-	.	.	.	.	.	.

Screens (PubChem BioAssay)
